Screening results as filed in PubChem.
SARS PLP yeast: SARS-CoV PLP inhibition in yeast; S. cerevisiae expressing SARS-CoV PLpro, growth rescue; actives 0.19% (n = 330,000); Potency, µM (series often up to 32.9 µM), usual class: activators; further: nearly all actives have a fitted effect of over 55% in size
Tb PYK inh: blocks Trypanosoma brucei pyruvate kinase | TbPYK enzyme, Kinase-Glo Plus ATP luminescence, 45 min | Q57TT1 | Potency, µM (highest dose often 76.8 µM), most hits filed as inhibitors | AID 624173 | actives 0.12% (n = 410,000); active means well fitted curve in the direction sought with a large enough effect; an effect the other way counts as inactive or inconclusive; further: nearly all actives have a fitted effect of over 50% in size
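ADP (130 uM final) triggers the TbPYK reaction after compound addition; incubation is 45 min at room temperature. Kinase-Glo Plus is then added and luminescence imaged. Normalized data are fitted to concentration-effect curves.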
Shiga inhibitor: blocks Shiga toxin action in Vero cells; inhibition, % at 38.7 µM; Vero cells, Shiga toxin protein synthesis inhibition reporter; actives 9.2% (n = 290,000); in the data active means inhibition mostly above about 28%, no sharp cut-off; inactive means mostly below about 43%
CHX counter: counter-screen hit for Shiga toxin inhibitors, cycloheximide. cell reporter, cycloheximide protein synthesis inhibition counterscreen. max response, %. actives 12% (n = 300,000). AID 2314; in the data active means max response mostly above about 13%, no sharp cut-off; inactive means mostly below about 14%; further: read at 38.3 µM for the half of the compounds with a filed dose
NS1 function inh: blocks influenza NS1 protein function. Potency, µM (series often up to 46.1 µM). actives 0.4% (n = 270,000); further: actives are rising curves; nearly all actives have a fitted effect of over 50% in size
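Read-out: OD600 growth recovery of NS1-expressing budding yeast. Cells grown overnight at 30C in -URA glucose medium, washed, resuspended and diluted 1:100 in 2% galactose assay medium, pH 6.0. Same strain lacking NS1 served as positive control.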
LmPK inh: blocks Leishmania mexicana pyruvate kinase activity. purified LmPK, Kinase-Glo ATP luminescence, 1 h. Potency, µM (series often up to 57.5 µM), hits mostly inhibitors. AID 1721. actives 0.37% (n = 290,000). Q27686; active means well fitted curve in the direction sought with a large enough effect; an effect the other way counts as inactive or inconclusive
Target sequence (Q27686 whole entry, looked up): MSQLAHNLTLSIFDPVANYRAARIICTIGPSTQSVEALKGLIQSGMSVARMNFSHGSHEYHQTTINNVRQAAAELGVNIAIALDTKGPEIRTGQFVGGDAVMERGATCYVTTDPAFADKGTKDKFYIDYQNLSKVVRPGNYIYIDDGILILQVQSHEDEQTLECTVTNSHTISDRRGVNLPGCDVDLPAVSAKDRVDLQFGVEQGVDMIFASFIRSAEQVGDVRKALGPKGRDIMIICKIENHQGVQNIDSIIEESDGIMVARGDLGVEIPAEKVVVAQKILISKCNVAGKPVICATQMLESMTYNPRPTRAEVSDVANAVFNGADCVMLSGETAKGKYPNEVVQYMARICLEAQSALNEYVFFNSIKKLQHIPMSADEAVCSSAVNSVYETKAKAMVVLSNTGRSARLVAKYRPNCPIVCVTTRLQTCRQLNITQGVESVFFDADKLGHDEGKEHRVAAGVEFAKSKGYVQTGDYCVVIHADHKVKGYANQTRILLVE
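0.1 nM LmPK, 0.5 mM PEP, 0.1 mM ADP; 50 mM imidazole pH 7.2, 7 mM MgCl2, 50 mM KCl; 1 h RT. Kinase-Glo luminescence readout, normalized to no-enzyme (full inhibition) and uninhibited wells.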
A number is an active result; i = inactive; ? = inconclusive; nt = no result given; [ ] = another dose, or the depositor's remark. Only a selection was taken, and hits are over-represented in it overall. Unless noted, the call rests on the fitted dose curve.

SMILES	SARS PLP yeast	Tb PYK inh	Shiga inhibitor	CHX counter	NS1 function inh	LmPK inh
O=C(N/N=C/C=C/c1ccc2c(c1)OCO2)c1ccc([N+](=O)[O-])cc1	i	i	i	i	i	i
Cc1ccc(C(=O)/C=C/c2ccc(F)cc2)o1	i	i	76	60	i	i
COc1ccccc1C(C)NC(=O)CCC(=O)N1CCN(S(=O)(=O)c2ccc(Cl)cc2)CC1 (centres undefined)	nt	i	nt	nt	nt	nt
C=C(C)C1Cc2cc3ccc(=O)oc3cc2O1 (centres undefined)	i	i	i	16	i	i
O=C1NCCCC1C(=O)N/N=C/c1cccc(O)c1 (centres undefined)	i	i	i	i	i	i
Cc1cc(C(=O)NNC(=O)c2ccc(Cl)cc2Cl)c(C)o1	i	i	nt	nt	nt	nt
COc1ccc(C(=O)C=CNNC(=O)c2ccc(Cl)cc2)cc1	i	i	nt	16	i	i
O=C(O)c1ccc(/C=C/c2nc3ccccc3c(=O)[nH]2)cc1	i	i	i	i	i	i
COc1ccc(NC(=O)N(Cc2cc3cc(OC)c(OC)cc3[nH]c2=O)CC2CCCO2)cc1 (centres undefined)	i	i	i	11.7	i	i
CC(C)(C)C(=O)OCc1nc(-c2ccc(C(F)(F)F)cc2)cs1	i	i	i	18.9	i	i
Cc1nnc(SCC(=O)NC2CCCCC2)[nH]c1=O	i	i	i	i	i	i
Cc1ccccc1Nc1nnc(SCC(=O)NCc2ccco2)s1	i	i	i	i	i	i
Cc1cc[n+](-c2[nH]c(=O)sc2/C=N/N=C(\[O-])c2ccncc2)cc1C	i	i	i	i	i	i
Cc1c(C(=O)Nc2ccc(Cl)cc2)c2ccccn2c1CCc1ccncc1	i	i	39	28	i	i
Cc1nnc2c3ccccc3nc(N3CCN(c4cccc(Cl)c4)CC3)n12	nt	i[15.4 µM]	nt	nt	nt	nt
Cc1cc(OCC(=O)NCC2(N3CCN(C)CC3)CCCCC2)cc(C)c1Cl	nt	i	nt	nt	nt	nt
CN(C)CCCc1c2ccccc2nc2ccc(Cl)cc12	nt	nt	nt	nt	i	nt
N#Cc1c(NC(=O)CSC2=NCCS2)sc2c1CCCC2	i	i	i	i	i	i
CC(C)N(CCO)C(=O)CCc1nnc(Cc2cccc(C(F)(F)F)c2)o1	i	i	i	19	i	i
Nc1nc2ccc(C(=O)Nc3ccccc3)cc2s1	i	i	168	93	i	i
CCCS(=O)(=O)Nc1cccc(-c2nc3cccnc3s2)c1	i	i	57	28	i	i
CCN(CC(=O)Nc1c(F)cccc1F)C(=O)CSCc1ccc(C)cc1	nt	i	nt	nt	nt	nt
Cc1cc(C(=O)CS(=O)(=O)c2ccccc2)cc(C)c1O	i	i	44	19	i	i
Cc1ccc2c(c1)-n1c(nc3cc(Cl)ccc3c1=O)C(Cc1ccccc1)NC2=O (centres undefined)	i	nt	nt	nt	nt	nt
Nc1ccc2nc(CCCCc3nc4ccccc4[nH]3)[nH]c2c1	i	i	i	i	i	i
SMILES	SARS PLP yeast	Tb PYK inh	Shiga inhibitor	CHX counter	NS1 function inh	LmPK inh
COc1ccccc1N1CCN(C(=O)c2cc(S(=O)(=O)N3CCC(C)CC3)cn2C)CC1	nt	i	nt	nt	nt	nt
CC(Sc1nncn1C)C(=O)Nc1nnc(-c2ccccc2)s1 (centres undefined)	i	i	45.9	23.3	i	i
FC(F)(F)c1ccc2c(c1)N1CCCC1CN2 (centres undefined)	i	?	i	i	i	i
COc1ccccc1-n1cnc2cc(C(=O)N3CCOCC3)ccc21	i	i	41	25	i	i
Cc1occc1C(=O)Nc1ccc(S(=O)(=O)N2CCCC2)cc1	i	i	29	i	i	i
COc1ccc(/C=C/C(=O)N2CCCc3ccccc32)cc1	i	i	74.1	51.7	i	i
N/C(Cc1cccc2ccccc12)=N\OC(=O)c1cccs1	i	i	i	i	i	i
CC(C)c1cc(C(=O)Nc2cccc(C(F)(F)F)c2)no1	i	i	121	50	i	i
COc1ccc(Cl)cc1C(=O)Nc1nc2ccccc2[nH]1	i	i	i	i	i	i
OC[C@@H]1[C@@H](c2ccc(F)cc2)C(c2ccc(F)cc2)=NN1c1ccccc1	nt	nt	i	i	nt	nt
COc1ccc(/C=C2\Sc3ccc(C(=O)NCC4CCCO4)cc3N(C)C2=O)cc1 (centres undefined)	i	i	i	12	i	i
COc1ccccc1-c1nc(-c2ccncc2)no1	i	nt	78.8	31.7	i	?
O=C(Nc1ccc(N2CCCC2)c(Cl)c1)c1ccc2c(c1)OCCO2	nt	i	nt	nt	nt	nt
O=C(Nc1cccc2cccnc12)C(Cl)(Cl)Cl	nt	nt	i	i	nt	nt
Oc1c(Br)cc(Br)cc1CNc1ccccn1	i	i	i	i	i	i
Cc1ccc(-c2cc(Cc3ccncc3)c(=O)[nH]n2)cc1	i	i	i	11.5	i	i
